Source: PubChem BioAssay
Values joined by “and” are separate entries in the source; they are usually repeats but may differ in a detail not shown here. Identical values can stand only once. Active and inactive are the calls of the source.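 How the source made its calls: active means z-score of at least 1.8 in each of two replicates, scored against plate mean and spread of sample wells; inactive means the rest.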

experiment: MELAS cybrid and Rieske KO viability enhancers – cell-based, MELAS cybrids, Rieske KO mouse fibroblasts, CellTiter-Glo, primary screen (AID 1508586); conditions: Rieske KO mouse fibroblast survival, low glucose, CellTiter-Glo 72 h;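 further: test concentration not given here; z relative to plate mean and SD of compound and empty wells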

Structure (SMILES)	z-score
CCn1c(-c2nonc2N)nc2c(C#CC(C)(C)O)nc(OC[C@@H](N)c3ccccc3)cc21	0.238
COc1ccc(-c2cc3c(N)ncnc3o2)cc1	0.359
COc1cc(/C=N/Nc2ncnc3[nH]ncc23)ccc1O	-0.093
CN(C)c1cc2c(Nc3ccc4nc(Cc5ccccc5)[nH]c4c3)ncnc2cn1	-0.0343
FC(F)(F)c1ccc(-c2nn3ncccc3c2-c2ccnc(Nc3ccc4c(c3)OCCO4)n2)cc1	0.23
NS(=O)(=O)c1ccc(N=Nc2c(O)[nH]c3ccc(C(=O)NCCCn4ccnc4)cc23)cc1	-0.000813
CN(c1ccc(NC(=O)Nc2ccc(OC(F)(F)F)cc2)cc1)c1ccnc(Nc2cccc(S(N)(=O)=O)c2)n1	0.249
CCn1c(-c2nonc2N)nc2cnc(Oc3cccc(NC(=O)c4ccc(OCCN5CCOCC5)cc4)c3)cc21	0.152
COc1cccc(-n2ncc3c(N/N=C/c4ccc(F)cc4)ncnc32)c1	-0.0554
COc1cc2ncn(-c3cc(OCc4ccccc4S(C)(=O)=O)c(C#N)s3)c2cc1OC	-0.131
COc1ccc(COc2ccc(Cc3cnc(N)nc3N)cc2OC)cc1	-0.126 and -1.03
CN(C)c1cc2c(Nc3ccc4c(cnn4Cc4ccccc4)c3)ncnc2cn1	-0.233
CN1CCC(n2cnc(-c3ccc(F)cc3)c2-c2ccnc(Nc3ccccc3)n2)CC1	-0.322
N#Cc1c(NC(=O)c2ccccc2F)sc2c1CCCC2	-0.249 and 0.00256
CC(=O)Nc1cccc(C#Cc2cncnc2Nc2ccc(OCc3cccc(F)c3)c(Cl)c2)c1	0.00771
CCOc1ccc2c(-c3ccnc(Nc4cc(OC)cc(C(F)(F)F)c4)n3)cnn2n1	-0.17
Nc1nccc(-c2c(-c3ccc(F)cc3)ncn2C2CCNCC2)n1	0.00861 and -0.488

Structure (SMILES)	z-score
NC(=O)c1ccc2c(-c3ccnc(NCCCO)n3)c(-c3ccc(F)cc3)nn2c1	-0.24
Cn1cc(C2=C(c3cn(CCCSC(=N)N)c4ccccc34)C(=O)NC2=O)c2ccccc21	-1.11
Fc1cccc(COc2ccc(Nc3ncnc4sc(-c5ccco5)cc34)cc2Cl)c1	-0.52
Fc1cccc(COc2ccc(Nc3ncnc4cc(-c5ccc[nH]5)sc34)cc2Cl)c1	-0.0837
C#Cc1cccc(Nc2ncnc3ccc(OCCCCNCCS(C)(=O)=O)cc23)c1	-0.333
O=S1CCN(Cc2ccc(-c3ccc4ncnc(Nc5ccc(OCc6ccccc6)c(Cl)c5)c4c3)o2)CC1	-0.081
O=C1NC(=O)C(c2ccccc2Cl)=C1Nc1cccc(O)c1	-0.424
NC(=O)c1ccc(-c2nc(-c3ccc4c(c3)OCO4)c(-c3ccccn3)[nH]2)cc1	-0.512 and 0.389
CN(C)CCOc1ccc(-c2nc(-c3ccc4c(c3)CC/C4=N\O)c(-c3ccncc3)[nH]2)cc1	2.06
FC(F)(F)c1cccc(Nc2nccc(-c3cnn4nc(-c5ccccc5)ccc34)n2)c1	-0.183
Nc1ncnc2occ(-c3ccc(NC(=O)Nc4cc(C(F)(F)F)ccc4F)cc3)c12	-0.123 and -0.164
Cn1cc(/C=C2\C(=O)Nc3cccnc32)c2ccccc21	-0.515
Cc1ccc(O)cc1Nc1ccnc2cc(-c3ccccn3)ccc12	4.8
Cn1c(-c2nonc2N)nc2cnccc21	-0.308
Fc1ccc(-c2nc3n(c2-c2ccncc2)CCS3)cc1	0.11
COc1ccc(-c2oc3ncnc(N)c3c2-c2ccc(NC(=O)Nc3cc(C(F)(F)F)ccc3F)cc2)cc1	-0.0748
NS(=O)(=O)c1ccc(N=Nc2c(O)[nH]c3ccc(Cl)cc23)cc1	-0.311

experiment: galactose survival enhancers in mitochondrial complex I cybrids – cell-based, galactose medium, ATP luminescence, primary screen (AID 1645843); conditions: complex I mutant cybrid cells, 72 h, stronger effect = higher value;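 further: positive z means more ATP and so rescue of galactose-driven cybrid death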

Structure (SMILES)	z-score
CN(C)c1cc2c(Nc3ccc4c(cnn4Cc4ccccc4)c3)ncnc2cn1	-0.71 (inactive)
N#Cc1c(NC(=O)c2ccccc2F)sc2c1CCCC2	0.305 (inactive)
Cn1cc(C2=C(c3cn(CCCSC(=N)N)c4ccccc34)C(=O)NC2=O)c2ccccc21	-0.7 (inactive)
NC(=O)c1ccc(-c2nc(-c3ccc4c(c3)OCO4)c(-c3ccccn3)[nH]2)cc1	-0.03 (inactive)
Fc1ccc(-c2nc3n(c2-c2ccncc2)CCS3)cc1	-0.365 (inactive)
